Experimental data as given in PubChem BioAssay AID1508609 (The Scripps Research Institute Molecular Screening Center, 2020).
Hit rate of the full screen: of about 6,700 compounds, fewer than 10 were called active.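 The calls were made as follows: active = mean percent activation across replicates above the confirmation screen cutoff of 4.91%; inactive = the rest.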 These entries were drawn from the full list.

biological target: G-protein coupled receptor 151 (Homo sapiens) (UniProt Q8TDV0); assay: GPR151 agonism via beta-arrestin recruitment – cell-based, PathHunter beta-arrestin, luminescence, confirmation (AID 1508609); details: GPR151 PathHunter beta-arrestin cells, 90 min, at 11.2 µM, stronger effect = higher value, % of EA-reagent control over plate median
Sequence (Q8TDV0 whole entry, looked up): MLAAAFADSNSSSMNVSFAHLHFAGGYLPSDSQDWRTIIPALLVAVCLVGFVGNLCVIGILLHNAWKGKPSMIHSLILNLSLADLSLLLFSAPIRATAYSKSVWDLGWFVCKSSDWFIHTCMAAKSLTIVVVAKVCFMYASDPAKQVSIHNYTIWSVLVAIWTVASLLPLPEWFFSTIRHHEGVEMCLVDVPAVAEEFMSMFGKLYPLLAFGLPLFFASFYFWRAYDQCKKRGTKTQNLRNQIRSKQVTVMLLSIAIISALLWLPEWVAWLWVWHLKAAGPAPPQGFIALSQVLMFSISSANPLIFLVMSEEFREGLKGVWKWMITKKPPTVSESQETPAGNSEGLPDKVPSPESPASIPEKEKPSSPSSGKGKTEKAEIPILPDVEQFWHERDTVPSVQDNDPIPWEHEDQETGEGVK

activation, inactive:
Cc1nnc(SCC(=O)NCc2ccccc2)s1 -1.41%
CCN(CC)c1nc(Nc2cc(OC)c(OC)c(OC)c2)nc(N2CCOCC2)n1 -0.81%
COc1ccc2c(c1)C=C(CN1CCN(CC3CCCCC3)C(CCO)C1)CO2 (stereo unspecified) 0.99%
COc1ccc(OC)c(NC(=O)CN(c2cccc(C)c2C)S(C)(=O)=O)c1 -1.37%
CCc1cc2c(=O)c(-c3ccc4c(c3)OCCCO4)coc2cc1OC(=O)N1CCOCC1 -0.64%
COc1cc(Nc2cc(N3CCN(c4ccc(F)cc4)CC3)c3noc4c3c2C(=O)c2ccccc2-4)cc(OC)c1OC -0.64%
O=CN1CCN(CCC(=O)Nc2ccccc2)CC1 1.05%
CC1(C(=O)Nc2cccc(C(F)(F)F)c2)CC2c3ccccc3C1c1ccccc12 (stereo unspecified) 0.28%
C=CCN(c1ccc(C(=O)Nc2ccc(OCc3ccccc3)cc2)cc1)S(C)(=O)=O -0.47%
O=C(COc1ccc(S(=O)(=O)NCCc2ccccc2)cc1)NC1CC1 -1.2%
COc1cc(NC(=O)C2CC(c3ccccc3O)=NO2)c(OC)cc1Cl (stereo unspecified) 0.24%
CCCCCC(=O)N/N=C(/C)c1ccc(O)cc1O 0.98%
CCOC(=O)c1sc(NC(=O)CSc2ncccn2)c(C#N)c1C -0.62%
O=C(Cn1nnc2ccccc21)N/N=C/c1c(O)ccc2ccccc12 0.12%
CC(C)CCSc1nc2c(c(=O)n1Cc1ccco1)C1(CCCCC1)Cc1ccccc1-2 0.06%
CN1CCN(c2ccc(-c3nc4ccc(C(=O)NCc5nc6ccccc6[nH]5)cc4s3)cc2)CC1 -0.31%
COc1cccc(C(=O)Nc2sc3c(c2C(N)=O)CCCCCC3)c1 0.1%
COc1ccc(N2C(=O)C3CCCN3C2c2cccc(OC)c2)cc1 (stereo unspecified) -1.45%
CCOc1ccc(/C=C2N=C(/C=C/c3cccc(Cl)c3Cl)OC\2=O)cc1 -0.04%
CCN(CC)S(=O)(=O)c1ccc(N2CCCC2)c(NC(=O)c2ccc([N+](=O)[O-])o2)c1 0.12%
COCCN1C(=O)CC(CC(=O)NCc2nc3ccccc3[nH]2)(c2ccccc2C)C1=O (stereo unspecified) 0.82%
CCc1nn(CCCN2CCN(c3cccc(Cl)c3)CC2)c(=O)n1CCOc1ccccc1 0.13%
CCOC(=O)c1sc2nc(SCC(=O)N(C)Cc3ccccc3)n(Cc3ccc4c(c3)OCO4)c(=O)c2c1C -1.12%
COc1ccccc1C(=O)N/C(=C\c1ccc2c(c1)OCO2)C(N)=O -0.62%
O=C(N/N=C/c1cccc(Cl)c1Cl)c1cccs1 -1.68%
Cc1ccc(NCC(=O)N/N=C\c2ccc(I)o2)cc1 -0.49%
CC1CCN(CC(=O)Nc2ccccc2Cl)CC1 0.1%
CCCOc1ccc([N+](=O)[O-])cc1C=C1C(=O)NC(=O)NC1=O -0.34%
COc1ccc(OC)c(NC(=O)CSc2nnc3[nH]c(=O)c(C)c(C)n23)c1 -0.4%
COc1ccc(C(=O)Cc2cc3ccccc3oc2=O)c(OC)c1 -0.78%
CCc1ccc(-c2ccc(C3CCC(CC)CC3)cc2)nc1 (stereo unspecified) -0.84%
CCc1ccc(S(=O)(=O)NCCOc2cc(N3CCOCC3)ncn2)cc1 0.53%
CCOC(=O)C1=C(CC)OC(N)=C(C#N)C1c1ccc(C(F)(F)F)cc1 (stereo unspecified) -0.53%
CCC[C@@H]1NC(=O)[C@@H]2C[C@H](NCc3nc(-c4ccc(F)cc4)cs3)CN2C1=O 0.46%
CC(C)CC(C(=O)Nc1cccc([N+](=O)[O-])c1)N1C(=O)c2ccccc2C1=O (stereo unspecified) 0.6%
COc1ccc(C(=O)COC(=O)C(Cc2ccccc2)NC(=O)c2ccco2)cc1 (stereo unspecified) 0.8%
CCC1(c2ccc(Cl)cc2Cl)NC(=S)N(c2ccc(C)c(C)c2)N1 (stereo unspecified) 0.75%
CCC(C(=O)N1CCCCC1)n1c(C)c2cnn(-c3ccccc3)c(=O)c2c1C (stereo unspecified) -0.56%
Cc1ccc2cc(C#N)c(SCCO)nc2c1 0.26%
COc1ccc(/C=C(\C#N)C(=O)Nc2cccc(S(=O)(=O)N3CCCCC3)c2)cc1 -1.24%
Cc1ccc(Nc2nc(-c3ccccn3)cs2)cc1C -1%
CC(C)(C)NC(=O)Cc1coc2ccc3ccccc3c12 0.92%
COc1ccc(/C=C(\C#N)C(=O)Nc2ccc(F)cc2)c(OC)c1 0.7%
Cc1ccc(-n2cc(-c3ccccc3)c3c(N4CC(C)OC(C)C4)ncnc32)cc1 (stereo unspecified) 0.03%
COc1cc(/C=N/N=C2/NC(=O)CS2)ccc1OC(=O)c1ccccc1C -0.88%
O=C(CN1C(=O)S/C(=C\c2ccc(Cl)s2)C1=O)Nc1ccccc1F -1.03%
CO[C@@H]1COC(=O)[C@@H](C)COC(=O)[C@H](C)NC(=O)C/C=C/[C@H]1C 0.63%
Cn1c2ccccc2c2nnc(SCC(=O)Nc3ccc(NC(=O)C4CC4)cc3)nc21 0.69%
Cc1nn(C)c(C)c1-c1nc2ncnc(NCCO)c2[nH]1 -0.32%
CCc1nnc2n1N(C(C)=O)C(c1ccc3c(c1)CCCC3)=C(C(C)=O)S2 0.79%
CC(C)(C)OC(=O)N1CCC[C@H](Cn2cc(C(=O)O)nn2)C1 0.63%
Cc1nc2cc(C(=O)NCc3ccc4c(c3)OCO4)ccc2n1-c1ccc(OCc2ccccc2)cc1 -1.41%
CCCCNC(=O)C1(c2ccc(OC)cc2)CCOCC1 -0.13%
CCC(=O)N(CCC(Cc1ccccc1)c1ccc2c(c1)OCO2)Cc1ccc(OC(C)C)cc1 (stereo unspecified) 1.24%
CC(C)c1ccc(Nc2nccn3c(-c4cccc(CO)c4)cnc23)cc1 1.58%
Cc1ccc(S(=O)(=O)NCc2nc3nc(C)cc(C)n3n2)cc1 -1.42%
Nc1cc(=O)nc(SCC(=O)Nc2nccs2)n1-c1ccc(F)cc1 1.67%
c1ccc(NCc2cccc3ccccc23)nc1 -0.81%
COc1ccccc1C1C(C(N)=O)=C(C)Nc2nc(CCCO)nn21 (stereo unspecified) -0.72%
CC1CCN(C(=O)C(NS(=O)(=O)c2ccc3c(c2)oc(=O)n3C)C(C)C)CC1 (stereo unspecified) 0.12%
Cc1cc(=O)[nH]c(SCC(=O)Nc2cccc3ccccc23)n1 -0.05%
COc1cccc(C2SCC(=O)N2c2cccc(C)c2)c1OC (stereo unspecified) 0.31%
CC(C)(C)C1CCC(=NNC(=O)C(=O)NCCc2ccccc2)CC1 (stereo unspecified) 1.36%
C#CCOc1ccc(Br)cc1/C=C1\NC(=S)N(C)C1=O -0.05%
Cc1ccc(NC(=O)CCn2c(=O)oc3ccccc32)cc1Cl 0.81%
C(=N\N1CCN(c2ccccn2)CC1)/C1=C(N2CCOCC2)C(=C/c2ccccc2)/CC1 0.86%
CC(C)(C)C1(O)CCN2C[C@H]3c4ccccc4CCc4cccc(c43)[C@@H]2C1 (stereo partly specified) -0.56%
CCOCCCNC(=O)NC1CCN(c2nc3ccccc3s2)CC1 0.63%
CCOC(=O)Cc1coc(NC(=O)c2ccc(Cl)cc2)n1 1.26%
CC(C)C(=O)NNS(=O)(=O)c1ccc([N+](=O)[O-])cc1 -0.02%
N#Cc1ccc(N2CCN(CCCNC(=O)Nc3ccccc3)CC2)cc1 -0.19%
O=C1Cc2cc(S(=O)(=O)Nc3cccc(Cl)c3)cc3c2N1CCC3 0.12%
COc1cccc(NC(=O)CN(C)S(=O)(=O)c2ccc3c(c2)SCC(=O)N3)c1 -0.01%
CCNc1nc(NC(C)C)nc(OCCOC(C)=O)n1 -0.68%
OCc1ccccc1CNc1ccc(F)cc1 0.05%
COCCNCCOc1ccc(C(C)(C)C)cc1 -1.21%
CCN(CC)C1CCN(C(=O)c2cc(COc3ccc4ncccc4c3)on2)C1 (stereo unspecified) -1.18%
COc1ccc(-c2cc(N)n(S(=O)(=O)c3ccccc3)n2)c(OC)c1 -0.31%
COc1cc2nc(-c3ccc4c(c3)C(=O)N(CCC(C)C)C4=O)oc(=O)c2cc1OC 0.42%
COc1ccc(Nc2nc(-c3ccc(F)cc3)cs2)c(OC)c1 -0.04%
CCCN1C(=O)c2ccc(C(=O)Nc3ccc(C(C)=O)cc3)cc2C1=O 0.09%
CC(C(=O)NCCN1CCOCC1)n1c2ccccc2c2cn[nH]c(=O)c21 (stereo unspecified) -0.57%
c1ccc2sc(-c3cnc4ccc(NC5CCOCC5)nn34)cc2c1 -1.36%
O=C(COc1ccc(Br)cc1CO)NCC(F)(F)F 0.36%
CCOc1ccc(NC(=O)N2CCN(CC)CC2)cc1 0.34%
CCc1ccc(N2N=C(C)/C(=C\c3ccc(-c4ccc5c(c4)C(=O)NC5=O)o3)C2=O)cc1 -0.14%
O=S(=O)(NCc1csc(-c2cccnc2)n1)c1ccc2ccccc2c1 0.68%
CCN1/C(=C/c2ccc3cc(C)ccc3[n+]2CC)Sc2ccc(-c3ccccc3)cc21 -0.55%
Cc1ccc(NC(=O)Cn2cc(-c3ccccc3)c(N3CCOCC3)n2)c(C)c1 -0.77%
CC1CCCCN1C(=O)c1cc2c(=O)n(C)c3ccccc3c2s1 (stereo unspecified) 0.54%
COc1cccc(/C=C2/C(=O)NC(=O)N(c3ccccc3F)C2=O)c1 0.99%
